PubChem BioAssay (Tox21)
The source made the active and inactive calls. Entries that show only a call come without a potency. Calls follow the shape of the dose curve; as a rule, active = well fitted curve in the direction sought with a large enough effect in the repeat runs; inconclusive = weak or mixed curves; inactive = flat fitted curve, though single readings scatter.

Test: qHTS assay to test for compound auto fluorescence at 460 nm (blue) in HEK293 cells (AID 720678)
Conditions: blue autofluorescence 405/460 nm; series mostly up to 91.3 µM
Source text: National Center for Advancing Translational Sciences [NCATS]
NIH Chemical Genomics Center [NCGC]
U.S. Environmental Protection Agency [EPA]
National Institutes of Environmental Health Sciences [NIEHS]
National Toxicology Program [NTP]
U.S. Food and Drug Administration [FDA]
Compound auto fluorescence often interferes with screening of the compound library against various biological targets and signaling pathways. Some of these compounds may have fluorophoric properties. Such properties may interfere with the assay outputs resulting in false positives and/or negatives. To decrease such complications and ensure the compound activities are relevant in terms of biological response, the Tox21 10K compound library was screened for auto fluorescence.
From the fluorophores used as reporter signals in our screening assays, the auto fluorescence equivalencies of compounds against three fluorophores have been evaluated: Triamterene, Fluorescein and Rose Bengal sodium for blue, green and red fluorescence, respectively. The fluorescence intensities were measured using Excitation/Emission wavelengths at 405/460nm, 485/535nm and 540/590nm for blue, green and red labels, respectively. This assay includes the blue fluorescence data.
Tox21 Assay Protocol Summary:
2,000 HEK293 cells in 5 uL of culture medium containing 10% dialyzed FBS per well were dispensed into black wall/clear bottom 1536-well plates using a Multidrop Combi Dispenser (Thermo Scientific). The assay plates were incubated for 4-5 hr at 37C to allow cell attachment to the well bottom, followed by the transfer of 23 nL compound or DMSO vehicle by a pintool work station (Kalypsys, San Diego, CA). After the assay plates were incubated overnight at 37C and 5% CO2, fluorescence intensities in the assay plates were measured by an Envision (PerkinElmer, Shelton, CT) plate reader using three labels for measuring blue, green and red fluorescence at […] 460, 535 and 590nm respectively.
In the case of `O=S(=O)(O)F`, the Potency is reported as “inactive”. In the case of `Oc1ccc2[nH]cc(CCCCN3CC=C(c4ccccc4)CC3)c2c1`, the Potency is reported as “inactive”. In the case of `COP(=S)(NC(C)C)Oc1ccc(C)cc1[N+](=O)[O-]` (stereo not given), the Potency is reported as “inactive”. In the case of `CCC[CH2][Sn]([CH2]CCC)([CH2]CCC)[CH2]CCC`, the Potency is reported as “inactive”. With `N#CSCc1ccccc1` the Potency was “inactive”. In the case of `Clc1c(Cl)c(Cl)c(Cl)c(Cl)c1Cl`, the fluorescence, % of triamterene is reported as -0.0308% [at 3.72 µM] (inactive). For `CNC(=O)O/N=C(\C)C(C)S(C)(=O)=O` (stereo not given), the Potency was “inactive”. For `Cc1cc(C2CC2)nc(Nc2ccccc2)n1`, the Potency was “inactive”. With `COP(=O)(OC)O/C(=C\Cl)c1cc(Cl)c(Cl)cc1Cl` the Potency was “inactive”. For `NC1CCC(CC2CCC(N)CC2)CC1` (stereo not given), the Potency was “inactive”. With `C=CCBr` the Potency was “inactive”. For `c1csc(-c2ccc(-c3cccs3)s2)c1`, the Potency was “inactive”. For `N#Cc1c[nH]cc1-c1cccc2c1OC(F)(F)O2`, the Potency was “inactive”. For `O=C(Cl)c1ccccc1F`, the Potency was “inactive”. For `CCCCCCC[CH2][Sn]([Cl])([Cl])[CH2]CCCCCCC`, the Potency was “inactive”. With `O=C(NC(=O)c1ccccc1Cl)Nc1ccc(OC(F)(F)F)cc1` the Potency was “inactive”. With `CCNS(=O)(=O)C(F)(F)C(F)(F)C(F)(F)C(F)(F)C(F)(F)C(F)(F)C(F)(F)C(F)(F)F` the Potency was “inactive”. For `COC(=O)C(C)N(C(=O)c1ccco1)c1c(C)cccc1C` (stereo not given), the Potency was “inactive”. In the case of `O=C(O)CCCCCCNC1c2ccccc2CCc2ccccc21`, the Potency is reported as “inactive”. For `C=Cc1cccc(CCl)c1`, the Potency was “inactive”. With `FC(F)C(F)(F)OCC(Cn1cncn1)c1ccc(Cl)cc1Cl` (stereo not given) the Potency was “inactive”. With `CSC(C)(C)/C=N/O` the Potency was “inactive”. In the case of `Brc1cccc(-c2ccccc2)c1`, the Potency is reported as “inactive”. For `[Cl-].[Cl-].[Cl-].[Yb+3]`, the Potency was “inactive”. With `CCCCCCCCCCCCCCn1cc[n+](C)c1` the Potency was “inactive”. In the case of `O=[N+]([O-])c1ccc(Cl)c(Cl)c1Cl`, the Potency is reported as “inactive”. In the case of `COC(=O)N(OC)c1ccccc1COc1ccn(-c2ccc(Cl)cc2)n1`, the Potency is reported as “inactive”. For `CC1CN1` (stereo not given), the Potency was “inactive”. In the case of `C#CCC1=C(C)C(OC(=O)C2C(C=C(C)C)C2(C)C)CC1=O` (stereo not given), the Potency is reported as “inactive”. With `[Cl-].[Cl-].[Sn+2]` the Potency was “inactive”. In the case of `Cc1c([N+](=O)[O-])c(C)c([N+](=O)[O-])c(C(C)(C)C)c1[N+](=O)[O-]`, the Potency is reported as “inactive”. For `CC(C)=CCN1CC[C@@]2(C)c3cc(O)ccc3C[C@@H]1[C@@H]2C`, the Potency was “inactive”. For `c1cc[n+]2c(c1)-c1cccc[n+]1CC2`, the Potency was “inactive”. In the case of `CCOP(=S)(NC(C)C)Oc1ccccc1C(=O)OC(C)C` (stereo not given), the Potency is reported as “inactive”. For `COc1ccc2c3c1O[C@H]1[C@H](O)CC[C@H]4[C@@H](C2)N(C)CC[C@@]341`, the Potency was “inactive”. For `N#CCCl`, the Potency was “inactive”. With `CNC(=O)/C=C(\C)OP(=O)(OC)OC` the Potency was “inactive”. In the case of `CC(C)c1c(CN(C)C(C)Cc2ccccc2)n(C)n(-c2ccccc2)c1=O` (stereo not given), the fluorescence, % of triamterene is reported as -0.225% [at 18.6 µM] (inactive). With `CCC(C)Nc1c([N+](=O)[O-])cc(C(C)(C)C)cc1[N+](=O)[O-]` (stereo not given) the Potency was “inactive”. With `Nc1ccccc1-c1ccccc1` the Potency was “inactive”.
